# Bioassay records (PubChem)
# NR3A LBD binder: modulates the human NR3A ligand-binding domain | NR3A LBD differential scanning fluorimetry, Tm shift; 0% = protein alone, 100% = glycine-bound protein | hit rate 2.5% among 340,000 | Tm shift relative to glycine control, % at 25 µM | AID 1259313;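 active = melting temperature shift of at least 10% of the positive control shift, at one fixed dose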
# SMARCA2 activ: increases SMARCA2 function in MMTV reporter cells; activation, % at 9.1 µM; MG213 cells, MMTV-luciferase reporter, dexamethasone, overnight; hit rate 1% among 370,000; AID 652017; in the data active = activation above about 7.8%;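 also: 0% = vehicle wells and 100% = reference activator wells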
# Vif inh: blocks HIV Vif function; hit rate 0.35% among 340,000; HEK293T cells, Vif self-association by quenched fluorescence, imaging, 24 h; inhibition, % at 7.49 µM; in the data active = inhibition above about 50%, passing the limit was not always enough
# NadD inh: inhibitors of Staphylococcus aureus NadD | inhibition, % at 20 µM | purified NadD enzyme, colorimetric absorbance read-out | hit rate 0.78% among 360,000; in the data active = inhibition above about 26%
# SKN-1 block: blocks SKN-1 activity in C. elegans | inhibition, % at 21.8 µM | C. elegans VP596 Pgst-4::GFP/RFP ratio, acrylamide-induced, 24 h | hit rate 0.49% among 360,000 | AID 624304;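 active = interference check ratio from 0.5 to 1.5 plus GFP to RFP signal ratio inhibition reaching or exceeding a fixed threshold, cut at about 30% in these data, passing the limit was not always enough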
# esBAF inh: inhibitors of esBAF chromatin remodeling in mouse ES cells; Bmi1-luciferase knock-in reporter, 24 h; 100% = twice the neutral-well signal; reporter increase, % at 12.5 µM; hit rate 2% among 350,000; AID 602393; in the data active = activation above about 40%;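 also: 0% = median of the plate's neutral control wells and 100% = double that signal; a rise in the Bmi1 reporter signal indicates esBAF inhibition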
# The depositor's hits bear a star; ? = inconclusive; . = not tested or not shown. A selection: hits, their analogues and other compounds. The true share with any hit is near 5.2%.
SMILES,NR3A LBD binder,SMARCA2 activ,Vif inh,NadD inh,SKN-1 block,esBAF inh
O=C(O)c1cccc(NC(=S)NC(=O)c2ccc(-c3ccccc3)cc2)c1,-0.6,0.5,0.9,2.6,-1.1,.
O=C1C(Cl)=C(NCCCN2CCOCC2)C(=O)N1CCc1ccccc1,0.0,-4.0,-2.6,-6.9,17.5,-0.3
CCNC(=S)N(Cc1ccccc1)Cc1nc2ccccc2c(=O)[nH]1,10.0*,-0.4,3.1,1.1,9.3,.
CC(=O)c1ccc(NC(=O)NC2CC(=O)N(c3ccc4c(c3)OCCO4)C2)cc1 (centres undefined),14.1*,-0.7,0.9,-6.2,-5.0,.
O=C(N/N=C/c1ccccc1)c1ccc2c(c1)OCO2,0.5,2.7,-3.7,0.2,1.8,-22.6
O=S(=O)(Nc1nc2ccccc2nc1NCc1ccco1)c1ccc(Cl)cc1,-0.4,0.9,62.0*,11.1,6.4,-1.4
O=C(NCc1ccco1)c1ccc2ccccc2c1,1.5,1.7,-5.7,-1.2,8.6,72.0*
O=C(O)C1CC=CCC1C(=O)N1CCN(c2nc(-c3ccccc3)c3ccccc3n2)CC1 (centres undefined),-1.4,0.5,7.2,10.2,4.7,.
CO[C@@H]1CN(C)C(=O)c2cc(NC(=O)C3CCOCC3)ccc2OC[C@@H](C)N(CC2CC2)C[C@H]1C,.,.,.,.,.,-4.0
Cc1ccc(C(C)C)c(OCc2ccc(C(=O)N/N=C/c3ccc(O)c(O)c3)cc2)c1,33.6*,-10.0,-1.3,33.7*,-11.8,.
COc1ccc(OCc2cc(C(=O)NC(C)c3nc(C)cs3)no2)c(Cl)c1 (centres undefined),.,0.0,-3.0,-0.9,5.5,61.2*
Cc1cccc(NC(=O)CSc2nccn2Cc2ccco2)c1,1.0,4.1,8.6,-4.3,-9.0,44.0*
O=C(CNc1ccccc1)N/N=C/c1ccc2c(c1)OCO2,-1.3,0.8,-6.1,6.4,6.7,11.3
Cc1nc2ncnn2c(C)c1CCC(=O)N1CCN(c2ccccn2)CC1,1.0,-0.3,0.4,-2.9,-13.2,-3.6
O=C(Nc1cccc(Cl)c1)OCCOCCOC(=O)Nc1cccc(Cl)c1,36.1*,-2.9,-7.9,-2.6,11.9,-5.6
C[C@@H]1CN([C@H](C)CO)C(=O)c2cc(NC(=O)Nc3ccc(C(F)(F)F)cc3)ccc2O[C@H]1CN(C)Cc1ccc(Cl)c(Cl)c1,31.8*,4.2,2.8,32.8*,15.6,2.6
CC(=O)N(C)C[C@@H]1Oc2cc(C#CCC(C)C)ccc2S(=O)(=O)N([C@H](C)CO)C[C@H]1C,.,.,.,.,.,10.0
COc1ccc(NC(=O)N(C)C[C@@H]2Oc3ccc(NC(=O)Nc4ccccc4)cc3C(=O)N([C@@H](C)CO)C[C@H]2C)cc1,.,.,.,.,.,3.5
C[C@H](CO)N1C[C@H](C)[C@H](CN(C)S(=O)(=O)c2ccccc2)Oc2ccc(N(C)C)cc2C1=O,.,.,.,.,.,-5.3
O=C(N/N=C/c1cccc2ccccc12)c1cc2ccccc2o1,17.8*,-1.3,25.6,1.2,1.9,0.3
CC(=O)Nc1cccc(-c2nc3ccc(NC(C)=O)cc3s2)c1,16.1*,5.9,1.6,3.4,-2.8,54.1*
CN1C(=O)c2cc(NC(=O)Nc3ccc(Cl)cc3)ccc2OC[C@H]2O[C@H](CC(=O)O)CC[C@@H]21,.,.,.,.,.,-0.3
Cc1[nH]n(-c2ccccc2)c(=O)c1C=Nc1ccc(S(=O)(=O)Nc2nccs2)cc1,-3.0,-5.0,0.7,18.1,3.4,.
Cc1ccc(CNC(=O)C2CC(c3cccc([N+](=O)[O-])c3)=NO2)o1 (centres undefined),-0.6,6.5,7.5,2.3,-2.4,45.3*
C[C@H](CO)N1C[C@H](C)[C@H](CN(C)CC2CCCCC2)Oc2cc(C3=CCCC3)ccc2S1(=O)=O,.,.,.,.,.,-6.5
SMILES,NR3A LBD binder,SMARCA2 activ,Vif inh,NadD inh,SKN-1 block,esBAF inh
COc1cccc(NC(=O)Nc2nc(SC)ns2)c1,11.9*,2.9,-7.8,-4.0,4.2,17.0
C[C@@H]1CCCCO[C@H](CN(C)CC2CCCCC2)[C@@H](C)CN([C@H](C)CO)C(=O)c2cc(NC(=O)c3ccccc3)ccc2O1,.,.,.,.,.,-3.7
Cc1ccc(NC(=O)COc2ccc3c(c2)OCO3)c(Cl)c1,0.3,3.6,-3.6,-4.6,6.6,47.8*
COc1ccc(NC(=S)Nc2ccccc2)cc1,-4.9,-1.8,12.4,9.4,8.9,20.2
O=C1C=C(c2ccccc2)C[C@@H](c2ccc(Cl)cc2)C1,-3.8,-0.4,-3.3,1.1,9.6,-6.5
COc1cccc(C(=O)NNC(=O)c2cccc3ccccc23)c1,-0.6,6.2,-7.8,2.3,16.6,17.0
COc1ccc(C(=O)N/N=C\c2ccoc2)cc1,-2.0,2.1,-2.4,1.0,15.4,.
CCSc1nnc(Nc2ccc(C)cc2)s1,-13.6,6.4,-9.5,-7.0,5.4,82.6*
COc1ccc(NC(=O)c2cccs2)c([N+](=O)[O-])c1,-0.2,4.0,.,-7.1,21.3,86.3*
COc1ccc(-c2cc(C(=O)N3CCCCCC3)c3ccccc3n2)cc1OC,.,-0.4,-1.6,8.5,-11.4,8.7
O=C(O)Cc1ccc(N=Nc2c(O)c(C(=O)O)cc3ccccc23)cc1,1.1,4.5,-0.5,13.0,24.5,20.9
CC(=O)Nc1ccc(Nc2ncnc3c2cnn3-c2ccc(C)cc2C)cc1,-2.2,-1.4,-8.4,-1.9,3.3,11.3
CC(=O)Nc1ccc(C(=O)COC(=O)c2cccs2)c(F)c1,4.5,2.4,-1.9,-7.5,18.6,68.4*
Cc1cc(C(=O)CN2C(=O)NC3(CCCCC3)C2=O)c(C)n1Cc1ccco1,-1.0,3.7,1.7,-7.4,8.0,.
O=C(C[n+]1cccc2ccccc21)c1ccc(Br)cc1,0.5,1.0,93.0*,0.3,7.6,?
COc1ccc(CN2C(=O)C(Cc3ccccc3)Nc3ncnc(N4CCN(c5ccccc5)CC4)c32)cc1 (centres undefined),-3.9,-0.9,1.7,25.0,0.5,1.3
Cc1ccc(C(=O)Nc2ccc3nc(C)sc3c2)s1,4.8,6.0,-6.1,-2.9,7.0,58.4*
CC=Cc1ccc2n(c1=O)C[C@H]1[C@H](CO)[C@@H](C(=O)N3CCCCC3)[C@@H]2N1C(=O)C1CC1 (mixture of isomers),.,.,.,.,.,7.7
O=C(NC(C(=O)N/N=C/c1ccccn1)c1n[nH]c(=O)c2ccccc12)c1ccccc1 (centres undefined),-1.7,7.9*,-2.9,-3.3,-13.4,-2.7
COc1cc(OC)cc(-c2noc(-c3csc([C@@H]4O[C@H](CO)[C@H](O)[C@H](O)[C@H]4O)n3)n2)c1,.,-2.7,3.6,3.5,8.7,-3.9
C[C@H](CO)N1C[C@H](C)[C@@H](CN(C)S(=O)(=O)c2cn(C)cn2)Oc2ccc(NC(=O)c3ccncc3)cc2C1=O,.,.,.,.,.,2.4
